Data taken from PubChem BioAssay (NCI).
Compounds without any hit were thinned out: in the full panel of roughly 79,000, 15% have a hit. Calls of active or inactive are those of the source. Rule as the data show it: active = growth inhibition above about 70%; inactive = the rest.

How the values were obtained:
[1] = NCI Yeast Anticancer Drug Screen. Data for the rad50 strain (AID 155);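 also: 0% = growth of vehicle-only cultures of the same strain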; conditions: S. cerevisiae rad50 strain growth inhibition, hits give high values
Method in brief: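 Genetically altered yeast (DNA repair pathway); compound treatment; growth inhibition vs vehicle ctrl.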

[2] = NCI Yeast Anticancer Drug Screen. Data for the mec2-1 strain (AID 157); conditions: S. cerevisiae mec2-1 strain, hits give high values
Method in brief: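 Mutant yeast (mec2-1) grown with compound; growth inhibition relative to vehicle control reported.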

[3] = NCI Yeast Anticancer Drug Screen. Data for the sgs1 mgt1 strain (AID 161);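 also: 0% = growth of cultures given vehicle only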; conditions: S. cerevisiae sgs1 mgt1 strain, hits give high values
Method in brief: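 This yeast growth screen uses a strain with defined DNA-repair lesions; compound-treated growth is compared with vehicle-treated growth.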

[4] = NCI Yeast Anticancer Drug Screen. Data for the cln2 rad14 strain (AID 165);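 also: 0% = growth equal to vehicle treated cultures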; conditions: S. cerevisiae cln2 rad14 strain, hits give high values
Method in brief: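 Readout is yeast growth inhibition versus vehicle-treated controls, using a strain with cln2 and rad14 alterations exposed to compound.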

[5] = NCI Yeast Anticancer Drug Screen. Data for the bub3 strain (AID 167); conditions: S. cerevisiae bub3 mutant strain, hits give high values
Method in brief: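 Yeast carrying a defined mutation is treated with each compound, and growth is compared with that of vehicle-exposed cells to give inhibition.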

[6] = NCI Yeast Anticancer Drug Screen. Data for the mlh1 rad18 strain (AID 175); conditions: S. cerevisiae mlh1 rad18 strain growth inhibition, hits give high values
Method in brief: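 Genetically defined yeast (DNA repair-deficient) exposed to compounds; growth inhibition determined relative to vehicle.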

[7] = at 5.0 µM (retest, dose inferred, filed as 0.5)
[8] = at 50.0 µM (retest, dose inferred, filed as 5.0)

SMILES	growth inhibition [1, 7]	growth inhibition [1, 8]	growth inhibition ([1]; at 50.0 µM)	growth inhibition [2, 7]	growth inhibition [2, 8]	growth inhibition ([2]; at 50.0 µM)	growth inhibition [3, 7]	growth inhibition [3, 8]	growth inhibition ([3]; at 50.0 µM)	growth inhibition [4, 7]	growth inhibition [4, 8]	growth inhibition ([4]; at 50.0 µM)	growth inhibition [5, 7]	growth inhibition [5, 8]	growth inhibition ([5]; at 50.0 µM)	growth inhibition [6, 7]	growth inhibition [6, 8]	growth inhibition ([6]; at 50.0 µM)
Cc1c2c(c(C)c3c1OC(C)(C)CC3)OC(C)(C)CC2	-10% (inactive)	-4% (inactive)	34.6% (inactive)	-13% (inactive)	-7% (inactive)	77.2% (active)	-14% (inactive)	8% (inactive)	62.2% (inactive)	-6% (inactive)	0% (inactive)	46.5% (inactive)	-5% (inactive)	-5% (inactive)	11.2% (inactive)	-13% (inactive)	-7% (inactive)	98.2% (active)
CC(=O)c1c2c(cc3c1CC1(C3)Cc3cc4c(c(C(=O)O)c3C1)CCC4)CCC2 (centres undefined)	53% (inactive)	94% (active)	84% (active)	56% (inactive)	96% (active)	79.8% (active)	65% (inactive)	97% (active)	89.6% (active)	70% (active)	95% (active)	84.2% (active)	63% (inactive)	95% (active)	83.5% (active)	73% (active)	96% (active)	83.4% (active)
CCCCCC(C)NCC(O)Cc1ccc(OCCCC)cc1 (centres undefined)	22% (inactive)	100% (active)	99.5% (active)	29% (inactive)	99% (active)	99.3% (active)	37% (inactive)	100% (active)	99.3% (active)	34% (inactive)	100% (active)	98.9% (active)	42% (inactive)	100% (active)	99.5% (active)	20% (inactive)	100% (active)	99.7% (active)
COC(=O)c1nnn(-c2ccc(S(N)(=O)=O)cc2)c1C(=O)c1ccc(Cl)c(Cl)c1	1% (inactive)	98% (active)	98.5% (active)	22% (inactive)	99% (active)	98% (active)	20% (inactive)	99% (active)	98.2% (active)	19% (inactive)	98% (active)	96% (active)	30% (inactive)	99% (active)	94.8% (active)	22% (inactive)	99% (active)	98.3% (active)
CSC(SC)=C1C(=O)NC(Cc2ccccc2)C1=O (centres undefined)	6% (inactive)	50% (inactive)	80.1% (active)	1% (inactive)	35% (inactive)	36.1% (inactive)	0% (inactive)	66% (inactive)	71.8% (active)	2% (inactive)	24% (inactive)	37.5% (inactive)	1% (inactive)	34% (inactive)	50.3% (inactive)	5% (inactive)	68% (inactive)	83% (active)
Cc1nc2ccc3c(ccc4nc(C)c(N=Nc5ccc(C(=N)N)cc5)c(O)c43)c2c(O)c1N=Nc1ccc(C(=N)N)cc1	5% (inactive)	89% (active)	93.8% (active)	0% (inactive)	95% (active)	95.6% (active)	-1% (inactive)	70% (active)	85.2% (active)	-4% (inactive)	81% (active)	87% (active)	-6% (inactive)	58% (inactive)	93.3% (active)	2% (inactive)	77% (active)	90.7% (active)
Cc1ccc(Nc2nc(C)c(C(=O)C/C(=N\NC(N)=S)C(=O)Nc3ccc(Cl)cc3C)s2)cc1	-6% (inactive)	19% (inactive)	71.5% (active)	-12% (inactive)	-3% (inactive)	17.2% (inactive)	-3% (inactive)	11% (inactive)	82.3% (active)	-8% (inactive)	10% (inactive)	34.6% (inactive)	-19% (inactive)	5% (inactive)	33% (inactive)	12% (inactive)	-9% (inactive)	57.1% (inactive)
CCC(C)C(C(=O)NOC(=O)c1ccccc1)/C(N)=N/OC(=O)c1ccccc1 (centres undefined)	89% (active)	99% (active)	99.5% (active)	83% (active)	100% (active)	98.3% (active)	96% (active)	99% (active)	99.6% (active)	87% (active)	99% (active)	99.5% (active)	91% (active)	99% (active)	99.4% (active)	97% (active)	99% (active)	98.9% (active)
CCCN(CCC)c1ccc(Cc2ccc(N(CCC)CCC)cc2N)c(N)c1	-3% (inactive)	96% (active)	97.8% (active)	-5% (inactive)	98% (active)	98.3% (active)	-6% (inactive)	99% (active)	44.5% (inactive)	-1% (inactive)	91% (active)	97% (active)	-1% (inactive)	96% (active)	96.8% (active)	-5% (inactive)	95% (active)	98.1% (active)
Nc1ccc2c(c1)[nH]c(=O)c1c(Cl)cccc12	-108% (inactive)	47% (inactive)	84.5% (active)	-41% (inactive)	-26% (inactive)	41% (inactive)	-58% (inactive)	-33% (inactive)	21.4% (inactive)	-46% (inactive)	-39% (inactive)	48.5% (inactive)	-50% (inactive)	-42% (inactive)	4.8% (inactive)	-87% (inactive)	-45% (inactive)	55.5% (inactive)
CC(CN(C)C)C(/C=C/c1ccc(Cl)cc1)=N\NC(=O)c1ccccc1 (centres undefined)	3% (inactive)	15% (inactive)	17.6% (inactive)	2% (inactive)	12% (inactive)	-4.45% (inactive)	1% (inactive)	-3% (inactive)	-15.3% (inactive)	2% (inactive)	6% (inactive)	-1.65% (inactive)	-3% (inactive)	-10% (inactive)	-11.9% (inactive)	3% (inactive)	-36% (inactive)	27.2% (inactive)
CCCn1cc2c(SC)nc(SC)nc2n1	-1% (inactive)	5% (inactive)	98.1% (active)	0% (inactive)	46% (inactive)	98.3% (active)	-2% (inactive)	10% (inactive)	97% (active)	2% (inactive)	38% (inactive)	87.3% (active)	4% (inactive)	99% (active)	99.5% (active)	-3% (inactive)	14% (inactive)	98.1% (active)
O=C(CNc1ccc(Cl)cc1)Nn1c(-c2ccccc2)nc2ccccc2c1=O	8% (inactive)	29% (inactive)	64.7% (inactive)	-9% (inactive)	42% (inactive)	56.6% (inactive)	10% (inactive)	30% (inactive)	79% (active)	11% (inactive)	32% (inactive)	45.2% (inactive)	-7% (inactive)	31% (inactive)	62.1% (inactive)	4% (inactive)	51% (inactive)	81.3% (active)
CCOC(=O)c1cc(Cl)nc2ccc(OC)cc12	-3% (inactive)	-30% (inactive)	0.05% (inactive)	-3% (inactive)	-30% (inactive)	9.35% (inactive)	-4% (inactive)	-31% (inactive)	20.3% (inactive)	0% (inactive)	-41% (inactive)	40.9% (inactive)	6% (inactive)	-12% (inactive)	49.4% (inactive)	-2% (inactive)	-25% (inactive)	15.4% (inactive)
CC(=O)OC1=CC(n2cc(F)c(=O)[nH]c2=O)OC(C)C1=O (centres undefined)	23% (inactive)	58% (inactive)	69.7% (inactive)	13% (inactive)	85% (active)	88.4% (active)	24% (inactive)	64% (inactive)	86.5% (active)	19% (inactive)	4% (inactive)	37.5% (inactive)	15% (inactive)	-13% (inactive)	62.1% (inactive)	20% (inactive)	57% (inactive)	51.7% (inactive)
C/C(=N\NC(=S)N1CCN(C2CCCCCC2)CC1)c1ccccn1	-4% (inactive)	99% (active)	50.5% (inactive)	-6% (inactive)	99% (active)	65.3% (inactive)	-4% (inactive)	99% (active)	26.1% (inactive)	8% (inactive)	99% (active)	42% (inactive)	-17% (inactive)	99% (active)	19.4% (inactive)	14% (inactive)	99% (active)	40% (inactive)
S=c1sc2ccccc2n1C=Nc1ccccc1	-2% (inactive)	83% (active)	98.9% (active)	-5% (inactive)	97% (active)	98.8% (active)	-1% (inactive)	96% (active)	98.7% (active)	-8% (inactive)	81% (active)	96.2% (active)	-1% (inactive)	96% (active)	99.1% (active)	-2% (inactive)	79% (active)	98.3% (active)
CN1C(=S)C(=N)OC1c1ccccc1F (centres undefined)	7% (inactive)	91% (active)	84.3% (active)	16% (inactive)	97% (active)	75.3% (active)	7% (inactive)	98% (active)	85.6% (active)	-2% (inactive)	82% (active)	33.4% (inactive)	10% (inactive)	99% (active)	89.2% (active)	-13% (inactive)	96% (active)	84.8% (active)
